Here are results for 24 molecules from PubChem BioAssay (NCATS).

The nature of test [1]: qHTS to identify inhibitors of the type 1 interferon - major histocompatibility complex class I in skeletal muscle: primary screen against the NCATS Pharmaceutical Collection (AID 1347407).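 Note: luminescence of HiBiT knocked into endogenous HLA-B as interferon-induced MHC class I level; % is set by controls: 0 for no effect and ±100 for the full control effect.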 In outline:
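A qHTS format is used: 8-point, 1:5 compound series with 46 uM top final concentration, applied alongside 4 ng/ml IFN-beta to HLA-B*08:01-HiBiT knock-in myoblasts. Luminescence is measured after 24 h treatment.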
Background: Quantitative high-throughput screening tests each substance at several concentrations.

For test [2], the target named is Protein phosphatase 1D (Homo sapiens) (UniProt O15297). Description: RapidFire Mass Spectrometry qHTS Assay for Modulators of WT P53-Induced Phosphatase 1 (WIP1) (AID 1347424).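 Note: amount of dephosphorylated VEPPL-S-QETFS peptide product formed by WIP1; series mostly up to about 63 µM; plate controls were DMSO wells for no effect and GSK830371 inhibitor control at 10 µM for full effect.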 The gist of the method: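 10 nM WIP1 preincubated with compounds 1 hr at room temperature in pH 7.5 Tris buffer with 30 mM MgCl2, 1 mM TCEP; 2 uM VEPPL-pS-QETFS phosphopeptide for 5 min, formic acid quench; dephosphorylated product quantified by RapidFire MS against labelled standard.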
Chain of Protein phosphatase 1D (Homo sapiens) (O15297 whole entry, looked up): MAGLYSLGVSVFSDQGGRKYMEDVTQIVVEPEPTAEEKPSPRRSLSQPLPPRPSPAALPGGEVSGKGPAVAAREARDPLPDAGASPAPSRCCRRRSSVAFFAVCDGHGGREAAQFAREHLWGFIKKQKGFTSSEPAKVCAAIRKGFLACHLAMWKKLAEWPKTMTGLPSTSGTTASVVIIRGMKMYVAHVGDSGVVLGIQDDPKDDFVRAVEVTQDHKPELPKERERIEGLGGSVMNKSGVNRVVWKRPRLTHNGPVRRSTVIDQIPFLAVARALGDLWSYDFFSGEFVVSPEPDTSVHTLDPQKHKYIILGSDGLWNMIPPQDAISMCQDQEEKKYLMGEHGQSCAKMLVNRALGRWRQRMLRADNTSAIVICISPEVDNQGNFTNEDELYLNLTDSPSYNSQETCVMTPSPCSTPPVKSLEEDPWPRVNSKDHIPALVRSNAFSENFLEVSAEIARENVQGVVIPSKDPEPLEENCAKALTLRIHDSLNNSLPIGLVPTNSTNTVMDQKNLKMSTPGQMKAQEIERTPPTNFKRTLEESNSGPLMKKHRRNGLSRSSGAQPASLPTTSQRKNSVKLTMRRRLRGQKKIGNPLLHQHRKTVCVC

Test [3] has the same target. Description: Rhodamine-PBP qHTS Assay for Modulators of WT P53-Induced Phosphatase 1 (WIP1) (AID 1347425). Note: % of control where 0% means no effect. The gist of the method: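 Read-out: Rhodamine-PBP fluorescence (ex 525/em 598 nm) for released Pi, read each minute for 11 min after adding 10 uM VEPPL-pS-QETFS; signal taken as f1 minus pre-substrate f0. Enzyme 5 nM WIP1 with 1 hr room-temperature compound preincubation.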

Test [4] is described as follows: Primary qHTS for inhibitors of La Crosse Virus (LACV) - induced cell death in SH-SY5Y cells (AID 1508616).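 Note: top concentration of the series differs between compounds; 0% = infected DMSO wells and 100% = uninfected DMSO wells; higher means more rescue of cells from virus-induced death.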 In outline: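 Luminescent ATP readout (ATPLite 1step, 5 min room temperature) measured rescue from LACV-induced death after 6 days of infection at 0.01 MOI; normalized to infected DMSO wells and uninfected DMSO wells.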
A short description of test [5]: Primary qHTS for small molecule stabilizers of the endoplasmic reticulum resident proteome: Secreted ER Calcium Modulated Protein (SERCaMP) assay (AID 1508630). Note: % is set by controls: 0 for no effect and ±100 for the full control effect. The gist of the method:
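GLuc-SERCaMP-expressing SH-SY5Y cells, pretreated 16 h with compound, are challenged with thapsigargin to empty ER calcium stores; after 4 h, coelenterazine is added directly to the medium and luminescence is imaged.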

Test [6] is described as follows: A High-Content qHTS Against Drug Library for the Identification of Small Molecules that Inhibit DYT1 Early Onset Primary Dystonia-Associated Cell Pathology (AID 1645839; calls by dose curve; note: series mostly up to about 46 µM). The gist of the method: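 Flp-In T-REx 293 cells with tetracycline-inducible EGFP-delE hTOR1A (WT EGFP-hTOR1A as reference), 800 cells/well; compound added with tetracycline, 48 h at 37 C. Fixed, permeabilized cells imaged; %pathology (punctate TorsinA) primary, cell count counterscreen.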

Test [7] has as its target Cytochrome P450 2D6 (Homo sapiens) (UniProt P10635). Description: Cytochrome P450 family 2 subfamily D member 6 (CYP2D6) small molecule antagonists: luciferase biochemical (cell-free) qHTS assay (AID 1645840; active = well fitted curve in the direction sought with a large enough effect in the repeat runs; an effect the other way counts as inactive or inconclusive; note: nearly all actives have a fitted effect of over 55% in size; note: potency is the fitted concentration of half-maximal effect). The gist of the method: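 P450-Glo luminescent screen: recombinant CYP2D6 enzyme–proluciferin substrate mix preincubated with compound 10 min at room temperature, then NADPH regeneration added for 1 h at room temperature. Detection reagent added for 20 min; luciferin light read as relative luminescence units.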

Test [8] addresses Cytochrome P450 3A4 (Homo sapiens) (UniProt P08684). Description: Cytochrome P450 family 3 subfamily A member 4 (CYP3A4) small molecule antagonists: luciferase qHTS assay (AID 1645841; active = well fitted curve in the direction sought with a large enough effect in the repeat runs; an effect the other way counts as inactive or inconclusive; note: nearly all actives have a fitted effect of over 45% in size). In outline:
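P450-Glo CYP3A4 enzyme with proluciferin substrate preincubated 10 min with compound at room temperature, then NADPH regeneration 1 h. Luciferin detection reagent added for 20 min; luminescence recorded. Ketoconazole positive control.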

The target of test [9] is Cytochrome P450 2C9 (Homo sapiens) (UniProt P11712). Description: Cytochrome P450 family 2 subfamily C member 9 (CYP2C9) small molecule antagonists: luciferase biochemical (cell-free) qHTS assay (AID 1645842; active = well fitted curve in the direction sought with a large enough effect in the repeat runs; an effect the other way counts as inactive or inconclusive; note: nearly all actives have a fitted effect of over 55% in size; note: potency is the fitted concentration of half-maximal effect). In outline:
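Luminescence, after 20 min with luciferin detection reagent, reflected CYP2C9 turnover during a 1 h NADPH-driven reaction at 37C. Enzyme-substrate mix contained 0.4% bovine serum albumin and was preincubated with compound 10 min at room temperature.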

A short description of test [10]: Primary qHTS for inhibitors of nuclear receptor binding SET domain protein 2 (NSD2) in an isogenic RCH-ACV NSD2 p.E1099K mutant (9B) (AID 1645876). Note: nearly all actives have a fitted effect of over 70% in size.
A short description of test [11]: Primary qHTS for inhibitors of nuclear receptor binding SET domain protein 2 (NSD2) in an RCH-ACV wild type WT cells (2C) (AID 1645877). Note: nearly all actives have a fitted effect of over 70% in size.
The target of test [12] is Calcium and integrin-binding protein 1 (Homo sapiens) (UniProt Q99828). The test is described as follows: Primary qHTS for Identification of Calcium Integrin Binding Protein 1 (CIB1) Competitor (AID 1508620).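 Note: GST tagged CIB1 binding a fluorescein labelled alphaIIb integrin peptide tracer; top concentration of the series differs between compounds; % is set by controls: 0 for no effect and ±100 for the full control effect.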 In outline:
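Fluorescence polarization competition: GST-tagged CIB1 (1 uM final) preincubated with compound 15 min at room temperature, then FITC-labelled alphaIIb peptide (100 nM final) added. After 15 min at room temperature, polarization read at Ex 480/Em 540.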

Test [13] in a line: Counterscreen qHTS for small molecule stabilizers of the endoplasmic reticulum resident proteome: GLuc-NoTag assay (AID 1508627).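 Note: SH-SY5Y cells given compound then 100 nM thapsigargin to empty ER calcium; series mostly up to about 76 µM; 0% = thapsigargin alone and -100% = DMSO vehicle control.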 The gist of the method: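 SH-SY5Y cells stably expressing constitutively secreted GLuc without SERCaMP tag, exposed to compound for 19 hr, then to 100 nM thapsigargin for 4 hr at 37C. Medium luciferase was read by coelenterazine luminescence without lysis.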
On the technique in general: A counterscreen serves to expose hits that act by an unwanted route or on another target.

A short description of test [14]: Confirmatory qHTS for small molecule stabilizers of the endoplasmic reticulum resident proteome: Secreted ER Calcium Modulated Protein (SERCaMP) assay (AID 1508628).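 Note: SH-SY5Y cells given compound 16 h then thapsigargin 100 nM for 4 h; series mostly up to about 76 µM; % is set by controls: 0 for no effect and ±100 for the full control effect; nearly all actives have a fitted effect of over 40% in size.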 The gist of the method:
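We seeded SH-SY5Y-GLuc-SERCaMP cells, added compounds (three concentrations in the primary run, eleven up to 76.6 uM in confirmation), incubated 16 h, depleted ER calcium with thapsigargin, and read luciferase 4 h later.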

Test [15] in a line: Cell Viability qHTS for small molecule stabilizers of the endoplasmic reticulum resident proteome (AID 1508629).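 Note: human SH-SY5Y neuroblastoma cells carrying the GLuc-SERCaMP reporter; compound exposure about 46 h in total before the viability read; % is set by controls: 0 for no effect and ±100 for the full control effect.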 The settings on record: cell viability counter-screen, 100 nM thapsigargin for final 4 h.

Results filed as inconclusive are left out. Values without a mark were called inactive. Active and inactive are the calls of the source. Unless noted, calls come from the whole dose curve; as a rule, active = well fitted curve in the direction sought with a large enough effect; inconclusive = small, poorly fitted or top-dose-only effect, or another doubt; inactive = no such curve, though single readings can be large; an effect the other way counts as inactive or inconclusive.

Chain of Cytochrome P450 2D6 (Homo sapiens) (P10635 whole entry, looked up): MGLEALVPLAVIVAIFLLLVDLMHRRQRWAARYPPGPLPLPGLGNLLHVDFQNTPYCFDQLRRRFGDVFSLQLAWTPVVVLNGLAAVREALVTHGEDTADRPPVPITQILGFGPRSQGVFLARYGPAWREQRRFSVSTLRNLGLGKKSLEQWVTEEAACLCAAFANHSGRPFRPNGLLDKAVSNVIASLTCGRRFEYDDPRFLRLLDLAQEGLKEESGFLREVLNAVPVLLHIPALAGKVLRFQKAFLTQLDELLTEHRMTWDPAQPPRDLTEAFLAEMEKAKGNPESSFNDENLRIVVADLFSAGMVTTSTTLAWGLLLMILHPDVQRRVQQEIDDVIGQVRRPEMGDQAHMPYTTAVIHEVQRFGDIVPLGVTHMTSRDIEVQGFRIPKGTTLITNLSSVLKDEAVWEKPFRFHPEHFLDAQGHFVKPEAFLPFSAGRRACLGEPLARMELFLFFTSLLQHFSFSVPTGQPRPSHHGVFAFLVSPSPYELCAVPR
Chain of Cytochrome P450 2C9 (Homo sapiens) (P11712 whole entry, looked up): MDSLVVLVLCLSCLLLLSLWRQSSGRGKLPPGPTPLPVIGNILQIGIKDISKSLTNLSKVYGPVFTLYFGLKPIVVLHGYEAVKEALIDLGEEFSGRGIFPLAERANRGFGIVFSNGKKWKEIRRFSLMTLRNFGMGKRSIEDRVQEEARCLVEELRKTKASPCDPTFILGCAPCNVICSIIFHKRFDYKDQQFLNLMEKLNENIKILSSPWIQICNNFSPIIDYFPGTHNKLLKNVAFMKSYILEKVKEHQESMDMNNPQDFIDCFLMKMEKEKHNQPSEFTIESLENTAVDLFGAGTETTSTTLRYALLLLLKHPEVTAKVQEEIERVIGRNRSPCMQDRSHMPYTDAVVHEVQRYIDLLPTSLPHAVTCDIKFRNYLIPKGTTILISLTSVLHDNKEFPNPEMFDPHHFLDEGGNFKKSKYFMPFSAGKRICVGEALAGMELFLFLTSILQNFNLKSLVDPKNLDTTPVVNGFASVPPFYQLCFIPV
Chain of Calcium and integrin-binding protein 1 (Homo sapiens) (Q99828 whole entry, looked up): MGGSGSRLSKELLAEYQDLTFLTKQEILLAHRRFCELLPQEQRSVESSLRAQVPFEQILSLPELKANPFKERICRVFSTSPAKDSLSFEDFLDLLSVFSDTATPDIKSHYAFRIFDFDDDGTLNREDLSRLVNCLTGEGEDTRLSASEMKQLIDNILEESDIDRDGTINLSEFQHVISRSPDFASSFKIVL
Chain of Cytochrome P450 3A4 (Homo sapiens) (P08684 whole entry, looked up): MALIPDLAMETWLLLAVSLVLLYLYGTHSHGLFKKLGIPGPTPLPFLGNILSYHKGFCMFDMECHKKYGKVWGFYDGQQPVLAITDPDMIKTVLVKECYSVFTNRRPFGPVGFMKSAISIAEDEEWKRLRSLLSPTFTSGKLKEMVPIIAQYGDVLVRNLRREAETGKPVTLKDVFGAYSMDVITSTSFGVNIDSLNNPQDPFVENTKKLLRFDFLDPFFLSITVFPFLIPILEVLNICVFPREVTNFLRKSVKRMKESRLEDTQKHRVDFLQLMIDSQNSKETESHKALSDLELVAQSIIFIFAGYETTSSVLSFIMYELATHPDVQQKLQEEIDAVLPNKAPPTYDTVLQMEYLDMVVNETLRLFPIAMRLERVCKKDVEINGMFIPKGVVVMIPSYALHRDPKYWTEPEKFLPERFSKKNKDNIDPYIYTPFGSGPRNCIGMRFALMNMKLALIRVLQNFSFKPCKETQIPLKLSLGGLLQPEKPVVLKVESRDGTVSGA

Turning to `C[C@@H](N)C(=O)O`, the molecule was called inactive in [1], in test [2], in [3], in [4], in test [5] and in [8]. The Potency result in test [6], in test [7], in test [9], in test [10] and in test [11] was “inactive” each time.
Regarding `CN1CC(=O)NC1=N`, the molecule was classed as inactive in test [1], in test [2], in test [3], in test [4] and in test [12]. In addition, the Potency result in [7], in [9], in test [10] and in [11] was “inactive” each time.
As to `COc1ccccc1Oc1c(NS(=O)(=O)c2ccc(C(C)(C)C)cc2)nc(-c2ncccn2)nc1OCCO`, the outcome in [1], in test [2], in test [3], in test [4] and in test [5] was inactive. For the same molecule, the Potency entry in test [7] was “inactive”.
`C=CCOc1ccccc1OCC(O)CNC(C)C` (configuration not stated): the molecule was classed as inactive in [1], in test [2], in test [3], in [4] and in test [5]. For the same molecule, the Potency in [7] is 13.8 µM (active). Moreover, in [9], the Potency result was “inactive”.
`COc1ccc(-c2cc(=O)c3c(O)cc(O[C@@H]4O[C@H](CO[C@@H]5O[C@@H](C)[C@H](O)[C@@H](O)[C@H]5O)[C@@H](O)[C@H](O)[C@H]4O)cc3o2)cc1O`: the molecule was called inactive in test [1], in [2], in test [3], in test [4] and in test [5]. The Potency entry in [7], in test [9], in [10] and in test [11] was “inactive” in each case.
Regarding `CCN(CC)C(=O)c1cccc(C)c1`, the call in [1], in [2], in test [3], in [4] and in test [13] was inactive. Further, the Potency result in test [14], in [6], in [7], in test [9], in [10] and in [11] was “inactive” in each case. Further, in test [15], the max response is 12.2%.
In the case of `CN1C[C@@H]2C[C@H]1CN2c1cc2c(cc1F)c(=O)c(C(=O)O)cn2C1CC1`, the molecule was called inactive in [1], in [2], in test [3], in test [4] and in test [5]. Also, the Potency result in [6], in [7], in test [9], in test [10] and in [11] was “inactive” in each case.
For `O=C(O)CCCc1ccccc1`, the call in test [1], in test [2], in test [3], in test [4] and in test [5] was inactive. Further, the Potency entry in [6], in [9], in [10] and in test [11] was “inactive” in each case.
In the case of `COc1ccccc1OC(=O)Oc1ccccc1OC`, the call in [1], in test [2], in [3], in test [4] and in [5] was inactive. Further, the Potency entry in test [6], in test [7], in [9], in [10] and in test [11] was “inactive” each time.
For `O=C(O)c1ccc(OCCCOc2ccc(C(=O)O)cc2)cc1`, the result in test [1], in test [2], in test [3], in test [4] and in test [12] was inactive. Besides, in [7], the Potency is 12.3 µM (active). In addition, the Potency entry in [9], in test [10] and in test [11] was “inactive” in each case.
Take `CO[C@@]1(NC(=O)C(C(=O)O)c2ccc(O)cc2)C(=O)N2C(C(=O)O)=C(CSc3nnnn3C)CO[C@@H]21` (some centres not stated): the molecule was classed as inactive in [1], in [2], in test [3], in [4] and in [12]. In addition, the Potency entry in [9], in test [10] and in [11] was “inactive” throughout.
Regarding `Nc1ncnc2c1ncn2[C@@H]1O[C@H](COP(=O)(O)O)[C@@H](O)[C@H]1O`, the molecule was classed as inactive in test [1], in test [2], in [3], in [4] and in test [5]. Also, the Potency result in [6], in test [7], in test [9], in test [10] and in test [11] was “inactive” each time.
For `Cc1c(N(C)C)c(=O)n(-c2ccccc2)n1C`, the result in test [1], in [2], in [3], in test [4] and in [5] was inactive. In addition, the Potency result in test [6], in test [7], in test [10] and in test [11] was “inactive” throughout.
For `CC[C@]12CCCN3CCc4c(n(c5ccccc45)[C@@](O)(C(=O)OC)C1)[C@@H]32`, the result in test [1], in test [2], in test [3], in [4] and in test [5] was inactive. Besides, the Potency entry in test [6], in test [9] and in test [10] was “inactive” in each case. Besides, the Potency in test [7] is 11 µM (active).
Regarding `Nc1ncnc(Nc2ccccc2)n1`, the call in test [1], in test [2], in [3], in test [4] and in test [5] was inactive. Besides, the Potency entry in [6], in test [7], in [9], in [10] and in [11] was “inactive” in each case.
As for `CC(=O)[C@@]1(O)CC[C@H]2[C@@H]3C[C@H](C)C4=CC(=O)C=C[C@]4(C)[C@@]3(F)[C@@H](O)C[C@@]21C`, the molecule was called inactive in test [1], in [2], in test [3], in test [4] and in test [5]. The Potency result in test [6], in test [7] and in test [10] was “inactive” throughout. Besides, the Potency in test [9] was 4.36 µM (active).
Take `CCc1cccc(CC)c1NC(=O)CN(CC(=O)O)CC(=O)O`: the result in test [1], in [2], in test [3], in test [4] and in test [5] was inactive. The Potency entry in [6], in test [7], in [9], in test [10] and in [11] was “inactive” in each case.
As for `CC1(C)S[C@@H]2[C@H](N=CN3CCCCCC3)C(=O)N2[C@H]1C(=O)O`, the outcome in test [1], in test [2], in [3], in test [4] and in test [12] was inactive. Moreover, the Potency result in test [7], in test [9] and in test [10] was “inactive” each time.
Turning to `Cc1cccc(C(=O)O)c1O`, the outcome in test [1], in test [2], in test [3], in test [4] and in test [5] was inactive. The Potency result in [6], in test [7], in [9], in test [10] and in test [11] was “inactive” each time.
Take `CN[C@@H]1[C@H](O)[C@H](NC)[C@H]2O[C@@]3(O)C(=O)C[C@@H](C)O[C@H]3O[C@@H]2[C@H]1O`: the molecule was classed as inactive in [1], in [2], in [3], in [4] and in [5]. Also, the Potency entry in test [6], in [9], in test [10] and in test [11] was “inactive” in each case.
For `COCC(=O)Nc1c(I)c(C(=O)NCC(O)CO)c(I)c(C(=O)N(C)CC(O)CO)c1I` (configuration not stated), the call in test [1], in test [2], in [3], in [4] and in [5] was inactive. Moreover, the Potency result in test [6], in test [7], in [9], in test [10] and in [11] was “inactive” in each case.
For `O=C1c2cccc(O)c2C(=O)c2c(O)cccc21`, the result in test [1], in test [2], in test [3], in test [4] and in test [5] was inactive. The Potency result in test [6], in test [7], in [9], in [10] and in test [11] was “inactive” in each case.
As for `Cc1ccc(C(C)C)c(O)c1`, the molecule was classed as inactive in [1], in test [2], in [3], in test [4] and in test [12]. In addition, the Potency result in test [7], in test [9] and in test [10] was “inactive” throughout.
Turning to `O=C(O)Cn1c(C(=O)Nc2nc(-c3ccccc3Cl)cs2)cc2ccccc21`, the molecule was called inactive in test [1], in test [4] and in test [12]. Moreover, the Potency result in test [9] and in test [10] was “inactive” each time.
